This note sets out measurements from PubChem BioAssay.

“And” between values parts separate entries of the source, which are not always exact repeats. Equal values may be shown once. Inconclusive results are not listed. The source made the active and inactive calls.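 Rule for the calls, unless noted: active = normalized viability below 100% at a tested concentration; inactive = the rest.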

The nature of assay [1]: growth inhibition of DIPG glioma cells, dose response, cell-based, SU-DIPG-XVII, MIPE5.0, CellTiter-Glo, qHTS (AID 1347060; cut-off not given, nearly all actives have AC50 up to about 26 µM;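 note: cells exposed to compound for 48 hours before viability readout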). As to conditions: SU-DIPG-XVII viability, CellTiter-Glo ATP luminescence. (In general: Cellular ATP, detected with luciferase, serves as a proxy for viable cell number.)
The nature of assay [2]: growth inhibition of DIPG glioma cells, dose response, cell-based, SU-DIPG-XIII, MIPE4.0, CellTiter-Glo, qHTS (AID 1347061; cut-off not given, nearly all actives have AC50 up to about 37 µM;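 note: cells exposed to compound for 48 hours before readout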). As to conditions: SU-DIPG-XIII viability, CellTiter-Glo ATP luminescence.
The nature of assay [3]: growth inhibition of DIPG glioma cells, dose response, cell-based, JHH-DIPG-1, MIPE4.0, CellTiter-Glo, qHTS (AID 1347062; cut-off not given, nearly all actives have AC50 up to about 27 µM;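 for AC50: cells exposed to compound for two days before readout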). As to conditions: JHH-DIPG-1 viability, CellTiter-Glo ATP luminescence.
Assay [4] is described as follows: growth inhibition of DIPG glioma cells, dose response, cell-based, SU-DIPG-IV, MIPE4.0, CellTiter-Glo, qHTS (AID 1347063; cut-off not given, nearly all actives have AC50 up to about 30 µM;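 note: compound exposure lasted 48 hours before the viability readout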). As to conditions: SU-DIPG-IV viability, CellTiter-Glo ATP luminescence.
Assay [5] in a line: growth inhibition of DIPG glioma cells, dose response, cell-based, SU-DIPG-XIII, MIPE5.0, CellTiter-Glo, qHTS (AID 1347064; cut-off not given, nearly all actives have AC50 up to about 23 µM;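 for AC50: cells exposed to compound for 48 hours before the viability read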). As to conditions: SU-DIPG-XIII viability, CellTiter-Glo ATP luminescence.
A short description of assay [6]: viability loss in pontine glioma line – cell-based, SU-DIPG-XXV, MIPE5.0, CellTiter-Glo, qHTS, dose response (AID 1347065; cut-off not given, nearly all actives have AC50 up to about 26 µM;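 note: cells exposed to compound for 48 hours before ATP readout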). As to conditions: CellTiter-Glo ATP luminescence.
Assay [7] in a line: JHH-DIPG-1 glioma cell viability, MIPE5.0 library, CellTiter-Glo luminescence, qHTS (AID 1347067; cut-off not given, nearly all actives have AC50 up to about 26 µM;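 note: cells exposed to compound for 48 hours before readout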). As to conditions: JHH-DIPG-1 glioma viability, CellTiter-Glo ATP luminescence.
Assay [8] can be described thus: SU-DIPG-VI glioma cell viability, MIPE4.0 library, CellTiter-Glo luminescence, qHTS (AID 1347066; cut-off not given, nearly all actives have AC50 up to about 30 µM;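 note: cells exposed to compound for 48 hours before readout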). As to conditions: CellTiter-Glo ATP luminescence.
Assay [9] is described as follows: sensitizers of A549 cells to miR-34 induction, primary screen, imaging, A549 dox-inducible miR-34, nuclei and caspase counts (AID 1347080;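 active = compounds whose cell count with miR-34 switched on is under 0.7 times the count with it off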). As to conditions: A549 miR-34 inducible, Hoechst nuclei count, 48 h.
Assay [10] can be described thus: modifiers of HSF1 nuclear foci, imaging, Selleck Cancer Library (AID 1347162; in the data active = plate-normalised HSF1 focus index below about 0.46). As to conditions: human cells, at 10 µM; SSMD: measured here: HSF1 foci SSMD mean; cell count: measured here: cell number; plate-normalised HSF1 focus index: stronger effect = lower value.
Assay [11] can be described thus: survival rescue of mitochondrial mutant cells in low glucose, primary screen, MELAS cybrids, Rieske KO mouse fibroblasts, CellTiter-Glo (AID 1508586;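 active = mean z-score across replicates of 1.96 or higher in either the MELAS or the Rieske mutant cell line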;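 note: z relative to plate mean and SD of compound and empty wells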).
A short description of assay [12]: ovarian cancer cell viability with rucaparib, profiling panel, oncology-focused library, rucaparib conditional (AID 1508598). As to conditions: patient-derived ovarian cancer cells, CellTiter-Glo viability, 144 h, stronger effect = lower value.

As usually defined, the AC50 is the midpoint of the concentration-response curve, whichever way the signal moves. With `CC[C@H]1OC(=O)[C@H](C)C(=O)[C@H](C)[C@@H](O[C@H]2O[C@H](C)C[C@H](N(C)C)[C@H]2O)[C@](C)(OC)C[C@@H](C)C(=O)[C@H](C)[C@H]2N(CCCCn3cnc(-c4cccnc4)c3)C(=O)O[C@]12C`, in assay [1], the concentration at half-maximal activity (AC50) is 26.3 µM (active). For the same molecule, the result in [2], in assay [3], in assay [4], in assay [5], in assay [6] and in assay [7] was inactive.
As usually defined, the viability is a read-out of living cells in per cent, often relative to untreated cells. For the molecule `CCCCCCCCc1ccc(CCC(N)(CO)CO)cc1`, the concentration at half-maximal activity (AC50) in assay [1] was 10.5 µM (active); in assay [2] it was 23.5 µM (active); in assay [3], 9.35 µM (active); in [4], 3.72 µM (active); in assay [5], 18.6 µM (active); in assay [6] it was 10.5 µM (active). Also, the AC50 in assay [8] is 23.5 µM (active); in assay [7], 10.5 µM (active). The fold change in assay [9] (stronger effect = lower value, cell number ratio, induced over uninduced) was 0.951 (inactive) and 0.892 (inactive); in assay [9] (measured here: relative caspase fold change +Dox/-Dox), 0.756 and 0.682. The cell count was 5440 and 7580 in assay [9] (measured here: total cells with miR-34 induction, stronger effect = lower value); 5720 and 8490 in assay [9] (measured here: total cells without miR-34 induction); 3980 in assay [10]. In addition, in assay [10], the SSMD is -8.05. Also, in assay [10], the plate-normalised HSF1 focus index was 0.589 (inactive). In addition, the z-score in assay [11] (MELAS cybrid survival, CellTiter-Glo 48 h, stronger effect = higher value) is -0.312 (inactive); in assay [11] (Rieske KO mouse fibroblast survival, CellTiter-Glo 72 h), -0.433. Further, the viability in [12] (at 0.000305 µM, OCI-C5x cells, with rucaparib 10 µM, 100% = cells with rucaparib alone) is 106% (inactive); in [12] (at 0.000305 µM, OCI-C5x cells, without rucaparib), 117% (inactive); in assay [12] (at 0.000305 µM, OCI-P5x cells, with rucaparib 20 µM, 100% = cells with rucaparib alone), 107% (inactive); in assay [12] (at 0.000305 µM, OCI-P5x cells, without rucaparib) it was 111% (inactive); in [12] (at 0.00122 µM, OCI-C5x cells, with rucaparib 10 µM, 100% = cells with rucaparib alone), 110% (inactive); in [12] (at 0.00122 µM, OCI-C5x cells, without rucaparib) it was 112% (inactive). Also, the viability was 89.4% (active) in assay [12] (at 0.00122 µM, OCI-P5x cells, with rucaparib 20 µM, 100% = cells with rucaparib alone); 98% (active) in assay [12] (at 0.00122 µM, OCI-P5x cells, without rucaparib); 101% (inactive) in assay [12] (at 0.00488 µM, OCI-C5x cells, with rucaparib 10 µM, 100% = cells with rucaparib alone); 122% (inactive) in assay [12] (at 0.00488 µM, OCI-C5x cells, without rucaparib); 93.5% (active) in assay [12] (at 0.00488 µM, OCI-P5x cells, with rucaparib 20 µM, 100% = cells with rucaparib alone); 103% (inactive) in assay [12] (at 0.00488 µM, OCI-P5x cells, without rucaparib). Besides, the viability in [12] (at 0.0195 µM, OCI-C5x cells, with rucaparib 10 µM, 100% = cells with rucaparib alone) is 111% (inactive); in assay [12] (at 0.0195 µM, OCI-C5x cells, without rucaparib), 120% (inactive); in [12] (at 0.0195 µM, OCI-P5x cells, with rucaparib 20 µM, 100% = cells with rucaparib alone), 92.4% (active); in [12] (at 0.0195 µM, OCI-P5x cells, without rucaparib) it was 106% (inactive); in assay [12] (at 0.0781 µM, OCI-C5x cells, with rucaparib 10 µM, 100% = cells with rucaparib alone), 102% (inactive); in [12] (at 0.0781 µM, OCI-C5x cells, without rucaparib), 106% (inactive). Further, the viability is 88.8% (active) in assay [12] (at 0.0781 µM, OCI-P5x cells, with rucaparib 20 µM, 100% = cells with rucaparib alone); 53.5% (active) in assay [12] (at 0.0781 µM, OCI-P5x cells, without rucaparib); 112% (inactive) in assay [12] (at 0.313 µM, OCI-C5x cells, with rucaparib 10 µM, 100% = cells with rucaparib alone); 108% (inactive) in assay [12] (at 0.313 µM, OCI-C5x cells, without rucaparib); 108% (inactive) in assay [12] (at 0.313 µM, OCI-P5x cells, with rucaparib 20 µM, 100% = cells with rucaparib alone); 113% (inactive) in assay [12] (at 0.313 µM, OCI-P5x cells, without rucaparib). Also, the viability in assay [12] (at 1.25 µM, OCI-C5x cells, with rucaparib 10 µM, 100% = cells with rucaparib alone) was 103% (inactive); in [12] (at 1.25 µM, OCI-C5x cells, without rucaparib) it was 121% (inactive); in assay [12] (at 1.25 µM, OCI-P5x cells, with rucaparib 20 µM, 100% = cells with rucaparib alone), 64% (active); in [12] (at 1.25 µM, OCI-P5x cells, without rucaparib) it was 50.7% (active); in assay [12] (at 5 µM, OCI-C5x cells, with rucaparib 10 µM, 100% = cells with rucaparib alone), 90.1% (active); in assay [12] (at 5 µM, OCI-C5x cells, without rucaparib), 129% (inactive). Also, the viability in assay [12] (at 5 µM, OCI-P5x cells, with rucaparib 20 µM, 100% = cells with rucaparib alone) is 26% (active); in [12] (at 5 µM, OCI-P5x cells, without rucaparib) it was 0.383% (active).
`CN(C)CCN(C)C(=O)c1ccc(NC(=O)Nc2ccc(-c3nc(N4CCOCC4)c4ccn(CC(F)(F)F)c4n3)cc2)cc1`: the half-maximal activity concentration (AC50) is 0.235 µM (active) in assay [1]; 0.743 µM (active) in assay [2]; 0.469 µM (active) in assay [3]; 0.0332 µM (active) in [4]; 0.742 µM (active) in [5]; 0.332 µM (active) in assay [6]. Moreover, the AC50 in [8] was 0.662 µM (active); in [7], 1.48 µM (active). In [10], this molecule had an SSMD of 1.02. The molecule further registered a cell count in [10] of 7060. In addition, the plate-normalised HSF1 focus index in assay [10] is 1.06 (inactive).
